# According to PubChem BioAssay (Tox21):
# Inconclusive results are not listed. Where a call stands in place of a potency, no number is given. Unmarked numbers belong to inactive results. Calls of active or inactive are those of the source. Calls follow the shape of the dose curve; as a rule, active = well fitted curve in the direction sought with a large enough effect in the repeat runs; inconclusive = weak or mixed curves; inactive = no such curve, though single readings can be large; an effect the other way counts as inactive or inconclusive.
# Columns and labels:
# [1] = target: Cytochrome P450 2D6 (Homo sapiens) (UniProt P10635); test: Cytochrome P450 Family 2 Subfamily D Member 6 (CYP2D6) small molecule antagonists: luciferase reporter qHTS assay (AID 1671196); settings: P450-Glo CYP2D6 enzyme assay, luciferin luminescence, 1 h; series mostly up to 115 µM; also: nearly all actives have a fitted effect of over 50% in size; also: potency is read from the fitted curve at half-maximal effect
# Sequence of Cytochrome P450 2D6 (Homo sapiens) (P10635 whole entry, looked up): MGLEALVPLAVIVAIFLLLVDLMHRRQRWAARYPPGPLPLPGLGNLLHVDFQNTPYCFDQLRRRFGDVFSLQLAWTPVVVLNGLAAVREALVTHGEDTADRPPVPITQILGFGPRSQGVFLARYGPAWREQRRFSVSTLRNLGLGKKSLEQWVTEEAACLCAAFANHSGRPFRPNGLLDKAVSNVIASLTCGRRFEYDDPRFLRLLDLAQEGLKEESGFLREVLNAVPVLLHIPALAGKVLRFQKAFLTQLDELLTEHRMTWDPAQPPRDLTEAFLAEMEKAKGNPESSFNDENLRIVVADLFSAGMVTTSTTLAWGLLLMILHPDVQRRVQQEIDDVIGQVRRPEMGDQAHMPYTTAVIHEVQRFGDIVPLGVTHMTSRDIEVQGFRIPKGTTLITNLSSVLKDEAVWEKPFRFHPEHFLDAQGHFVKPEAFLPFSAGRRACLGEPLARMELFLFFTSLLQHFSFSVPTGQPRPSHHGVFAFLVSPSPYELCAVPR
# Method in brief: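 CYP2D6 activity was followed as luminescence from its luciferin product after a 1 h NADPH-driven reaction at room temperature. Enzyme-substrate mix and compound were pre-incubated for 10 min, and the signal was read 20 min after adding detection reagent.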
# [2] = target: Cytochrome P450 2C19 (Homo sapiens) (UniProt P33261); test: Cytochrome P450 Family 2 Subfamily C Member 19 (CYP2C19) small molecule antagonists: luciferase reporter qHTS assay (AID 1671197); settings: P450-Glo CYP2C19 enzyme, luciferin luminescence, 1 h; series mostly up to 115 µM; also: nearly all actives have a fitted effect of over 65% in size; also: potency is read from the fitted curve at half-maximal effect
# Sequence of Cytochrome P450 2C19 (Homo sapiens) (P33261 whole entry, looked up): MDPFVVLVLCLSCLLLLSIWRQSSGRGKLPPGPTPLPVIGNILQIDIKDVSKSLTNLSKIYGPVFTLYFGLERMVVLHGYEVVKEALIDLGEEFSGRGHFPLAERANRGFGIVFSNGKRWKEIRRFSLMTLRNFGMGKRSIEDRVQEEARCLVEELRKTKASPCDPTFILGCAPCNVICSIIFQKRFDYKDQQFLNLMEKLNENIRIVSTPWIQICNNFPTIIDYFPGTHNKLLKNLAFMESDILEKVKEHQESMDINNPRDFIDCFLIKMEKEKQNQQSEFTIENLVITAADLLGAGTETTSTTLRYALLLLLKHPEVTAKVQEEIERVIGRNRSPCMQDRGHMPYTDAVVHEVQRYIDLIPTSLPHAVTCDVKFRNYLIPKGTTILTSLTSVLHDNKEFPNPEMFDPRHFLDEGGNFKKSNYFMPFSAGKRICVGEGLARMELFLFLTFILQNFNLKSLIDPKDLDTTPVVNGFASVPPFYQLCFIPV
# Method in brief: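 Light output is proportional to CYP2C19 activity: proluciferin substrate is converted to luciferin, then detected by a luciferin detection reagent that also stops the 1 h, 37C NADPH-driven reaction. Ketoconazole serves as positive control.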
# [3] = target: Cytochrome P450 2C9 (Homo sapiens) (UniProt P11712); test: Cytochrome P450 Family 2 Subfamily C Member 9 (CYP2C9) small molecule antagonists: luciferase reporter qHTS assay (AID 1671198); settings: P450-Glo CYP2C9 enzyme assay, luciferin luminescence; series mostly up to 115 µM; also: nearly all actives have a fitted effect of over 50% in size; also: potency is read from the fitted curve at half-maximal effect
# Sequence of Cytochrome P450 2C9 (Homo sapiens) (P11712 whole entry, looked up): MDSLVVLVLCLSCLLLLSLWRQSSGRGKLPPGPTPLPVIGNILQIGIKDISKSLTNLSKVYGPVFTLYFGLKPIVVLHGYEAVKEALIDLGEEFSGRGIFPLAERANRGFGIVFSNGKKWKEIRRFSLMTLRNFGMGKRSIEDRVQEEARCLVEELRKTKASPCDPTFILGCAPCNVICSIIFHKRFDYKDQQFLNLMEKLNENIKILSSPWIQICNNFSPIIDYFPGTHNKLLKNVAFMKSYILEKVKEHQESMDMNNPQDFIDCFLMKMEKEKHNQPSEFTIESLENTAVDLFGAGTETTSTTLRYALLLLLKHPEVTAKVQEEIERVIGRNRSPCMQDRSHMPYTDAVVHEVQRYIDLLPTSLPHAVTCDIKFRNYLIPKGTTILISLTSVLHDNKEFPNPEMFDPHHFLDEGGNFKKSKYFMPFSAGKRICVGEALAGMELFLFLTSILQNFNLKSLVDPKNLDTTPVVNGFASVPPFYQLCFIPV
# Method in brief: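 Enzyme-substrate mix preincubated with compound 10 min at room temperature; reaction started with NADPH regeneration solution, 1 h 37C. Luminescent luciferin product read after 20 min detection reagent.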
# [4] = target: Cytochrome P450 1A2 (Homo sapiens) (UniProt P05177); test: Cytochrome P450 Family 1 Subfamily A Member 2 (CYP1A2) small molecule antagonists: luciferase reporter qHTS assay (AID 1671199); settings: P450-Glo CYP1A2 enzyme, luciferin luminescence, 1 h; series mostly up to 53 µM; also: nearly all actives have a fitted effect of over 50% in size; also: potency is read from the fitted curve at half-maximal effect
# Sequence of Cytochrome P450 1A2 (Homo sapiens) (P05177 whole entry, looked up): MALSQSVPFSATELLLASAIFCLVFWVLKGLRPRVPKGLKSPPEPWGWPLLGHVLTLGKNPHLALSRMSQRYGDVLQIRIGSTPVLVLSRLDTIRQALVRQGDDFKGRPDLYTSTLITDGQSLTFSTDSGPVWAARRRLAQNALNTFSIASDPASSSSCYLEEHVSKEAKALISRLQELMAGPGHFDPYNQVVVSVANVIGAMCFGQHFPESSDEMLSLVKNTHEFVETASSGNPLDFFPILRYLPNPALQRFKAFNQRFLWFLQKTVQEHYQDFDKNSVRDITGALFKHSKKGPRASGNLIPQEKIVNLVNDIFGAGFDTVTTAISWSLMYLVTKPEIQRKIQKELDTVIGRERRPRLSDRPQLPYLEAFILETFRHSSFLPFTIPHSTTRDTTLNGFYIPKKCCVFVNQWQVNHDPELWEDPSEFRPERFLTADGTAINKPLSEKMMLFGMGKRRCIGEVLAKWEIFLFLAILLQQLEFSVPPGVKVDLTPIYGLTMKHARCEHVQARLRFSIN
# Method in brief: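 Luminescence from luciferin formed by CYP1A2 from a proluciferin substrate, read 20 min after detection reagent. Compound was pre-incubated 10 min with enzyme-substrate, and reaction started with NADPH regeneration solution for 1 h at room temperature; furafylline control.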
# [5] = target: Voltage-gated inwardly rectifying potassium channel KCNH2 (Homo sapiens) (UniProt Q12809); test: Human Ether-a-go-go-Related Gene (hERG) channel small molecule antagonists: fluorescence cell-based qHTS assay (AID 1671200); settings: hERG-U2OS cells, FluxOR thallium flux fluorescence; series mostly up to 76.8 µM;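 also: hERG-expressing U2OS cells given a thallium stimulus after FluxOR II dye loading; nearly all actives have a fitted effect of over 50% in size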
# Sequence of Voltage-gated inwardly rectifying potassium channel KCNH2 (Homo sapiens) (Q12809 whole entry, looked up): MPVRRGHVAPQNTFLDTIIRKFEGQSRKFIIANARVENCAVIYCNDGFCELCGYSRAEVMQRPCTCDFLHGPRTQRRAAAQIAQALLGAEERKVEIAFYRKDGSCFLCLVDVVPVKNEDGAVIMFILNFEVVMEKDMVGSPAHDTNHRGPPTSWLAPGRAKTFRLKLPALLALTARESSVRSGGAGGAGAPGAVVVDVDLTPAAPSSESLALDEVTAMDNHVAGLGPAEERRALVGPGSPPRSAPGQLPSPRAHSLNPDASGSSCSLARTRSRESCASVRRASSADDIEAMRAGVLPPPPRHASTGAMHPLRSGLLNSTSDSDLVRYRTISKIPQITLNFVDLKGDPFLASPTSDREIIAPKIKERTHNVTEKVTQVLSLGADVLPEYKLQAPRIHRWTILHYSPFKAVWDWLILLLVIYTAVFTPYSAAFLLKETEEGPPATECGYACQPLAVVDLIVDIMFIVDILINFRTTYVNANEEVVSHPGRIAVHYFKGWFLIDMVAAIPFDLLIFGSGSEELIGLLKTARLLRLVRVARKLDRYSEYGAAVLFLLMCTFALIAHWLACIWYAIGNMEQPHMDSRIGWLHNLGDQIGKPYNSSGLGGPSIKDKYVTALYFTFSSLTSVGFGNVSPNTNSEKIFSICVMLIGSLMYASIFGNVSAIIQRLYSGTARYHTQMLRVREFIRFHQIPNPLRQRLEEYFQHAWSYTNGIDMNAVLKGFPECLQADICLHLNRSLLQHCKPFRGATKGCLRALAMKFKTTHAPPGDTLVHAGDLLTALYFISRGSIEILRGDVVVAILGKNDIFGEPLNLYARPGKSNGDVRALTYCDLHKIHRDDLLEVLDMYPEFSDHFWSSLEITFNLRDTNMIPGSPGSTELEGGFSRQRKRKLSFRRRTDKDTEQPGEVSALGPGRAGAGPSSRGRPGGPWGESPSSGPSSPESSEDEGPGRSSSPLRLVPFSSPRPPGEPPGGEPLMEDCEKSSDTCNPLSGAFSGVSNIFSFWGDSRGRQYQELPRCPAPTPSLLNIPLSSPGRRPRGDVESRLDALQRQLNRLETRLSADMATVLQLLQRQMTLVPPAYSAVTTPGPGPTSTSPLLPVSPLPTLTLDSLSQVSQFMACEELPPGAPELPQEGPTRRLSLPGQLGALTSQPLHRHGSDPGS
# Method in brief: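 hERG-U2OS cells plated overnight at 37 C, loaded with FluxOR II dye 1 h at RT in dark; after 10 min, thallium stimulus added. Fluorescence (480/540 nm) read kinetically for 2 min at 1 s intervals.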
# [6] = target: Cytochrome P450 3A4 (Homo sapiens) (UniProt P08684); test: Cytochrome P450 Family 3 Subfamily A Member 4 (CYP3A4) small molecule antagonists: luciferase reporter qHTS assay (AID 1671201); settings: P450-Glo CYP3A4 enzyme, luciferin luminescence, 1 h; series mostly up to 115 µM; also: nearly all actives have a fitted effect of over 50% in size; also: potency is read from the fitted curve at half-maximal effect
# Sequence of Cytochrome P450 3A4 (Homo sapiens) (P08684 whole entry, looked up): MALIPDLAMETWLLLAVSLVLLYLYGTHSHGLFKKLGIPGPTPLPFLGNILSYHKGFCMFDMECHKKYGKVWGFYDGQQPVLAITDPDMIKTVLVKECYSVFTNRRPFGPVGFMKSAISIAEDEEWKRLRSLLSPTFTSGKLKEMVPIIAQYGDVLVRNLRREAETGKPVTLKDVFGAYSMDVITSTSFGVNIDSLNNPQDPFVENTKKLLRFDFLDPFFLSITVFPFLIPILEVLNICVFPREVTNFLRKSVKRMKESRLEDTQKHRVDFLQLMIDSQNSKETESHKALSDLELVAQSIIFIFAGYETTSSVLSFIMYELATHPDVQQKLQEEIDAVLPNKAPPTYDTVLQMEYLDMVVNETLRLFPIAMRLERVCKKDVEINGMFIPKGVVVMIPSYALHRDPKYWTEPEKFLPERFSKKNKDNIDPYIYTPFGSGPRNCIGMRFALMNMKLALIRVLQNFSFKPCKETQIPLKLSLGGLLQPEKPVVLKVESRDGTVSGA
# Method in brief: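 P450-Glo CYP3A4 luminescent assay: compounds preincubated 10 min at room temperature with enzyme and proluciferin substrate, NADPH regeneration added, 1 h room-temperature reaction, stopped with luciferin detection reagent; luminescence read after 20 min. Ketoconazole positive control.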
Structure (SMILES),Potency [1],Potency [2],Potency [3],Potency [4],Potency [5],Potency [6]
COc1ccc2c(c1OC)C(=O)O[C@@H]2[C@H]1c2c(cc3c(c2OC)OCO3)CCN1C,11 µM (active),1.38 µM (active),0.871 µM (active),inactive,inactive,–
COc1cc(N)ccc1C,12.5 µM (active),1.98 µM (active),6.26 µM (active),4.98 µM (active),inactive,11.1 µM (active)
CC(C)(C)c1cc(CCC(=O)NN)cc(C(C)(C)C)c1O,35.6 µM (active),6.33 µM (active),5.03 µM (active),8.94 µM (active),inactive,0.159 µM (active)
COc1cc2c(cc1OC)[C@@H]1CC(=O)[C@@H](CC(C)C)CN1CC2,12.3 µM (active),7.76 µM (active),11 µM (active),–,–,–
CNC(=O)[C@H]1O[C@@H](n2cnc3c(NCc4cc(Cl)ccc4OCc4cc(C)no4)ncnc32)[C@H](O)[C@@H]1N,inactive,inactive,inactive,inactive,inactive,–
C=C1CC/C=C(\C)CC[C@@H]2[C@@H]1CC2(C)C,inactive,inactive,inactive,inactive,inactive,inactive
CN(C)CCOCCO,inactive,inactive,inactive,inactive,inactive,inactive
CCCCCCCCSCC,inactive,inactive,inactive,inactive,inactive,inactive
CC(=O)CCCCn1c(=O)c2c(ncn2C)n(C)c1=O,inactive,inactive,inactive,inactive,inactive,inactive
CC(C)C[C@H](NC(=O)CNC(=O)[C@H](Cc1ccc(O)cc1)NC(=O)[C@H](CO)NC(=O)[C@H](Cc1c[nH]c2ccccc12)NC(=O)[C@H](Cc1cnc[nH]1)NC(=O)[C@@H]1CCC(=O)N1)C(=O)N[C@@H](CCCN=C(N)N)C(=O)N1CCC[C@H]1C(=O)NCC(N)=O (stereo in doubt),inactive,inactive,inactive,–,–,–
CC(C)NCC(O)COc1ccc(COCCOC(C)C)cc1 (centres undefined),inactive,inactive,inactive,inactive,inactive,–
O=C(OCC(O)CO)c1ccccc1Nc1ccnc2c(C(F)(F)F)cccc12 (centres undefined),30.9 µM (active),0.347 µM (active),9.77 µM (active),2.88 µM (active),inactive,–
O=C(O)Cc1ccc(Cl)cc1Cl,31.7 µM (active),inactive,inactive,inactive,inactive,inactive
Cc1ccc2ccc(Cl)cc2n1,inactive,inactive,inactive,15.5 µM (active),inactive,inactive
CC(CO)c1ccccc1 (centres undefined),inactive,inactive,inactive,inactive,inactive,inactive
CC(=C(CCOC(=O)C(C)C)SSC(CCOC(=O)C(C)C)=C(C)N(C=O)Cc1cnc(C)nc1N)N(C=O)Cc1cnc(C)nc1N,inactive,inactive,inactive,inactive,–,–
COc1ccc2nc(SCc3ncc(C)c(OC)c3C)[nH]c2c1,27.5 µM (active),2.19 µM (active),13.8 µM (active),15.5 µM (active),inactive,–
O=C(OCc1ccccc1)C(=O)OCc1ccccc1,inactive,inactive,inactive,inactive,inactive,inactive
O=C(CCN1CCN(CCO)CC1)N1c2ccccc2Sc2ccc(C(F)(F)F)cc21,inactive,inactive,inactive,inactive,inactive,–
COc1cc(C(=S)N2CCOCC2)cc(OC)c1OC,inactive,21.9 µM (active),inactive,inactive,inactive,inactive
CC(C)C(=O)OCc1cccc(OC(=O)[C@@H]2N3C(=O)[C@@H](NC(=O)Cc4ccccc4)[C@H]3SC2(C)C)c1,inactive,inactive,12.3 µM (active),inactive,–,–
CC(S)C(=O)NCC(=O)O (centres undefined),inactive,inactive,inactive,inactive,inactive,inactive
COc1ccc2c(c1)C(=O)N(CCc1ccc(S(=O)(=O)NC(=O)NC3CCCCC3)cc1)C(=O)C2(C)C,inactive,inactive,13.8 µM (active),inactive,–,–
CCCCCCOc1ccccc1C(N)=O,inactive,17.4 µM (active),8.71 µM (active),13.8 µM (active),inactive,inactive
Cc1[nH]cnc1-c1ccc(Cl)cc1,13.8 µM (active),15.5 µM (active),15.5 µM (active),2.19 µM (active),inactive,–
CC1=CCC(C(C)C)=CC1,inactive,inactive,inactive,inactive,inactive,inactive
C=C(C)C1CCC(C)(O)CC1 (centres undefined),inactive,inactive,inactive,inactive,inactive,inactive
CCCCCCCCOS(=O)(=O)O,inactive,71 µM (active),28.3 µM (active),–,inactive,inactive
CCCCC(CC)COCCO (centres undefined),inactive,inactive,inactive,–,inactive,inactive
CCCCCOC(=O)CCC,inactive,inactive,inactive,inactive,inactive,inactive
